Hits are enriched below; roughly 5.7% of the tested compounds scored in any of these assays.
B2AR arrestin – beta2AR (human) beta-arrestin recruitment activity; beta-arrestin recruitment to beta2AR, cell-based reporter; P07550; Potency, µM (top dose mostly 46.1 µM), most hits filed as activators; AID 492947; 0.02% of 330,000 active; further: nearly all actives have a fitted effect of over 65% in size
Target sequence (P07550 whole entry, looked up): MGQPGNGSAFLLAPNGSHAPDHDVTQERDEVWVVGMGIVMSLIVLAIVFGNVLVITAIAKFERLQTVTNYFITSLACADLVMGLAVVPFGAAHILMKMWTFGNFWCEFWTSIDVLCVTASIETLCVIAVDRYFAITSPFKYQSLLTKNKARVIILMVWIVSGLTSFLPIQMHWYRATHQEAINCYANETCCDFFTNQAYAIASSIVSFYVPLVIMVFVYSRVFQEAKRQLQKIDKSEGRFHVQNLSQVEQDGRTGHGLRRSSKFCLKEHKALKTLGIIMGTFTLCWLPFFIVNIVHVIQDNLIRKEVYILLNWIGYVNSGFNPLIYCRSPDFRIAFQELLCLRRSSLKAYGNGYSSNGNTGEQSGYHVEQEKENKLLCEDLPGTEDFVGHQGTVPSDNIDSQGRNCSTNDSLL
RORg inh – blocks mouse ROR gamma transcriptional activity; Potency, µM (series often up to 53.6 µM), most hits filed as inhibitors; P51450; Drosophila S2 Gal4-RORgamma UAS-luciferase reporter, 20 h; 5.4% of 310,000 active; further: nearly all actives have a fitted effect of over 60% in size
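Luminescence from a UAS-regulated Photinus luciferase reporter in stably transfected Drosophila Schneider cells is measured; decreased signal marks ROR gamma inhibition. Fusion expression is induced by 700 uM copper sulfate for 20 hr.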
VP16 counter – Gal4-VP16 reporter inhibition counter-screen; Drosophila S2 Gal4-VP16 UAS-luciferase, luminescence, 20 h; Potency, µM (titrated, usually from 53.6 µM), actives largely listed as inhibitors; 3.5% of 310,000 active; AID 2546;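 further: Gal4-VP16 expression switched on by copper sulfate through the metallothionein promoter; nearly all actives have a fitted effect of over 50% in size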
NPSR antagonist – blocks cAMP signaling of the human neuropeptide S receptor | Q6W5P4 | CHO-NPSR cells, cAMP TR-FRET, antagonist mode | Potency, µM (titrated, usually from 38.3 µM), actives largely listed as inhibitors | 1% of 220,000 active | AID 1461; further: nearly all actives have a fitted effect of over 50% in size
Large screens that a line does not name were inactive; ! = not confirmed by another sample. The call rests on the fitted dose curve; in most records, active means well fitted curve in the direction sought with a large enough effect; inconclusive means small, poorly fitted or top-dose-only effect, or another doubt; inactive means no such curve, though single readings can be large; an effect the other way counts as inactive or inconclusive.

CC(=O)NC1=C(N(C)C2CCS(=O)(=O)C2)C(=O)c2ccccc2C1=O (stereo unspecified)	RORg inh 2.51µM, VP16 counter 7.94µM
Cc1ccc(S(=O)(=O)N/N=C\c2ccc(Cl)c([N+](=O)[O-])c2)cc1	none
COc1ccccc1NC(=O)c1ccccc1NC(=O)c1ccccn1	none (no result: RORg inh, VP16 counter, NPSR antagonist)
COc1ccc(Nc2c(-c3ccco3)nc3ccc(C)cn23)cc1	RORg inh 18µM
CCCCn1nc(C(=O)Nc2nc3c(s2)CCCC3)c2ccccc2c1=O	RORg inh 11µM, VP16 counter inconclusive, NPSR antagonist inconclusive
COc1ccc(C(=O)NC(=S)Nc2ccc(N3CCOCC3)c(Cl)c2)cc1[N+](=O)[O-]	RORg inh inconclusive, VP16 counter inconclusive
CCC(=O)Nc1nc(NCc2ccccc2OC)n(-c2ccccc2)n1	none (no result: NPSR antagonist)
Cc1cccc(-n2c(CCc3ccccc3)nnc2SCC(=O)c2ccccc2)c1	RORg inh inconclusive, VP16 counter 11µM, NPSR antagonist inconclusive
COc1ccc(Cl)c2sc(N3CCN(C(C)=O)CC3)nc12	none (no result: NPSR antagonist)
C/C(=C\C(=O)c1ccccc1)Nc1ccc(Br)c(Cl)c1	none
Cc1ccc(OCCn2c(=S)[nH]c3ccccc32)c(C(C)C)c1	RORg inh 3.5µM, VP16 counter 4µM (no result: NPSR antagonist)
O=C(Nc1ccc(Br)cn1)c1ccc(Br)s1	VP16 counter inconclusive (no result: NPSR antagonist)
COc1ccc(NC(=O)C(=O)NCCC2CCCCN2S(=O)(=O)c2ccccc2)cc1 (stereo unspecified)	none (no result: RORg inh, VP16 counter, NPSR antagonist)
COc1cccc(COc2cc3ccccc3nc2C)c1	VP16 counter 5µM
CN1/C(=C\C(=O)c2cccnc2)C(C)(C)c2ccccc21	none
Cc1ccc(/C=N/NC(=O)c2ccoc2C)s1	RORg inh inconclusive, VP16 counter inconclusive
COc1ccccc1-c1ccc(=O)n(CC(=O)NC2CCc3ccccc32)n1 (stereo unspecified)	RORg inh 3.5µM, VP16 counter inconclusive
COc1cccc(Cn2c(NCC(C)C)nc3c2c(=O)n(C)c(=O)n3C)c1	VP16 counter inconclusive
COC(=O)c1cnn(-c2ccccc2)c1/C=N/NC(=S)Nc1ccc(Cl)cc1	RORg inh 0.45µM, VP16 counter 2µM
Cc1noc(-c2ccc(CSCCC(=O)O)cc2)c1NC(=O)OC(C)c1ccccc1Cl (stereo unspecified)	none (no result: B2AR arrestin, NPSR antagonist)
Cn1c(-c2c(N)n(C3CCCC3)c3nc4ccccc4nc23)nc2ccccc21	RORg inh 3.5µM, VP16 counter 5.6µM
Cc1ccc(NC(=S)Nc2ccc(OC(F)F)c(Cl)c2)cc1Cl	RORg inh 12.6µM, VP16 counter inconclusive
Cc1ccc(C(=O)NCCn2cc(SCC(=O)Nc3cc(C)on3)c3ccccc32)cc1	RORg inh inconclusive
Cc1ccc(-n2c(Cc3ccccc3)n[nH]c2=S)c(C)c1	RORg inh 1.58µM, VP16 counter inconclusive
COc1ccc(CCNC(=S)Nc2cc(C)cc(C)c2)cc1	RORg inh 7.1µM, VP16 counter 13µM
O=C(Nc1ccc(NC(=O)C2CCCCC2)cn1)c1ccco1	RORg inh inconclusive, VP16 counter 8.91µM
CC(C)(C)n1ncc2c(=O)n(CC(=O)c3ccccc3)cnc21	RORg inh inconclusive, VP16 counter inconclusive
COc1ccc(CN(Cc2ccc(C(=O)O)cc2)C(=S)Nc2cccc(C)c2)cc1OC	none
CCCCNC(=S)NC(=O)c1ccc([N+](=O)[O-])cc1	RORg inh 4.5µM, VP16 counter inconclusive
CCCCCCNC(=O)CC(c1ccccc1)c1cc(Br)ccc1O (stereo unspecified)	RORg inh 2.8µM, VP16 counter 10µM, NPSR antagonist inconclusive
CCOc1cc(NC(=O)c2ccccn2)c(OCC)cc1NC(=O)c1ccccc1	none
CNC(=O)CNC(=O)Nc1ccc(Cl)c(Cl)c1	none
Cc1cc(Cl)ccc1OCC(=O)NNC(=O)c1cnccn1	RORg inh 7.08µM, VP16 counter inconclusive
Cc1ccccc1NC(=O)CCc1nnc2ccc(N3CCC4(CC3)OCCO4)nn12	none (no result: NPSR antagonist)
CCCCCCCCc1nc(=S)[nH][nH]1	RORg inh 10µM, VP16 counter inconclusive
CCOC(OCC)c1cn(Cc2ccc3c(c2)C(=O)c2ccccc2C3=O)nn1	none (no result: NPSR antagonist)
CC(C)C[C@@H](CC(=O)N[C@@H](CCCN)CC(=O)N[C@@H]1CCCC[C@H]1C(=O)N[C@H](CC(=O)N[C@@H](CCC(=O)O)CC(=O)O)Cc1c[nH]c2ccccc12)NC(=O)[C@@H]1CNCC[C@H]1N	none (no result: B2AR arrestin, NPSR antagonist)
NC(=S)NNc1ccc(Cl)c(Cl)c1	RORg inh 6.31µM, VP16 counter 10µM
C/C(=C\C(=O)c1ccccc1)NNC(=O)c1ccc(Cl)cc1	RORg inh 7.08µM, VP16 counter 4.47µM (no result: NPSR antagonist)
O=S1(=O)C2CC3CCC2(CN1Cc1cccc(F)c1)O3 (stereo unspecified)	none (no result: B2AR arrestin, NPSR antagonist)
COC(=O)Cc1c(C)c2ccc(OC3CCCCC3=O)c(C)c2oc1=O (stereo unspecified)	none (no result: NPSR antagonist)
Cc1cccc(C)c1NC(=O)CSc1nc(-c2ccco2)cc(C(F)(F)F)n1	none
CC(/C=C/c1ccccc1)=N\Nc1nc(C)cc(C)n1	RORg inh 0.45µM, VP16 counter 5µM
Cc1ccc(/C=N/Nc2ccc(C(=O)O)cc2)o1	RORg inh 0.316µM, VP16 counter 0.398µM
CC(C)=C1C2CCC1C1C(=O)N(c3nc(-c4ccc(C(C)C)cc4)c(C)s3)C(=O)C21 (stereo unspecified)	VP16 counter inconclusive, NPSR antagonist inconclusive
CC1CC=C(c2ccccc2)C(=S)N1 (stereo unspecified)	RORg inh 1µM, VP16 counter 3.16µM
O=C(Nc1ccc([N+](=O)[O-])cc1Cl)c1cc(Cl)ccc1O	RORg inh 1.3µM, VP16 counter 1.3µM
COc1ccc(NCc2nc3ccccc3n2CCOc2ccc(C)cc2)cc1	RORg inh 20µM, VP16 counter inconclusive
O=C(c1cc(C(F)(F)F)cc(C(F)(F)F)c1)N1CCC2(CC1)CCN(c1ccccn1)CC2	none (no result: B2AR arrestin, NPSR antagonist)
CC(C)C(=O)Nc1ccc(N2CCCC2)c(Cl)c1	none
CCOC(=O)C(C)/C(C)=N/NC(=O)c1cc2ccccc2cc1O (stereo unspecified)	RORg inh 11µM, VP16 counter 13µM
CC1(C)CC(=O)C/C(=N/Nc2nc3ccccc3s2)C1	RORg inh 8.9µM
CCc1ccc(CNC(=O)CC2C(=O)NCCN2Cc2ccccc2F)nc1 (stereo unspecified)	RORg inh 10µM, VP16 counter inconclusive (no result: NPSR antagonist)
O=C(CSc1nncs1)Nc1nnc(-c2ccccc2)o1	RORg inh 11µM, VP16 counter inconclusive (no result: NPSR antagonist)
Cc1ccnc(OC(C(=O)O)C(OCc2ccccc2)(c2ccc(F)cc2)c2ccc(F)cc2)n1 (stereo unspecified)	none (no result: NPSR antagonist)
CC1(C)CC(=O)C2=C(C1)NC(=S)C(C#N)C21CCCCC1 (stereo unspecified)	RORg inh 10µM
CC1CCN(C2=C(NS(=O)(=O)c3ccc(Cl)cc3)C(=O)c3ccccc3C2=O)CC1	RORg inh 11µM, VP16 counter inconclusive
O=S(=O)(c1ccccc1)N1CCN(c2nnc(-c3ccccc3)c3ccccc23)CC1	NPSR antagonist inconclusive
COc1ccc(NC(=O)c2ccc3c(c2)C(=O)N(CC2CCCO2)C3=O)cc1O (stereo unspecified)	none (no result: NPSR antagonist)
CCn1cc(C(=O)O)c(=O)c2cnc(N3CCN(C(=S)NC(=O)c4ccc(F)c(F)c4)CC3)nc21	RORg inh 2.5µM, VP16 counter inconclusive (no result: NPSR antagonist)
Cc1cc(C)c(-c2cc([C@H](C)O/N=C\[C@@H](C)[C@H](OCc3ccccc3)C(C)C)on2)c(C)c1	none (no result: B2AR arrestin, NPSR antagonist)
O=C1c2c(O)ccc(O)c2C(=O)c2c(NCCNCCO)ccc(NCCNCCO)c21	RORg inh 10µM!, VP16 counter inconclusive, NPSR antagonist 10µM
CS(=O)(=O)N1CCN(c2ccccc2NC(=O)c2ccc(-c3ccc(Cl)cc3Cl)o2)CC1	NPSR antagonist 3.2µM
O=C(Nc1nc2ccccc2[nH]1)c1ccc(Cl)cc1	RORg inh 13µM, VP16 counter 2.8µM (no result: NPSR antagonist)
Cc1nc2ccccc2cc1OCc1ccc(Cl)cc1	RORg inh inconclusive, VP16 counter 3.5µM
C=CCN(CC=C)Cc1c(C)[nH]c2c(C)c(C)ccc2c1=O	RORg inh inconclusive, VP16 counter 13µM
COc1cccc(NC(=S)N2CCN(S(=O)(=O)c3ccc(F)cc3)CC2)c1	none (no result: NPSR antagonist)

Compound activity (PubChem BioAssay)
